# Measurements as given in article PMC7862700, “An all-to-all approach to the identification of sequence-specific readers for epigenetic DNA modifications on cytosine”.
# Experiments:
# Assay in all cases: DAPPL (digital affinity profiling via proximity ligation, sequencing); 10 mM Tris-HCl pH 7.5, 50 mM NaCl, 1 mM DTT, 4% glycerol, room temperature, 30 min; GST-TFs on glutathione beads, 16-mer random dsDNA library, 0.1% formaldehyde crosslink after washing; high values mean tight binding
# FEV = molecular target: T1, FEV (Homo sapiens, UniProt Q99581 1-238); details: protein: recombinant; tags: N-terminal GST; dsDNA, one strand shown
# T1 sequence: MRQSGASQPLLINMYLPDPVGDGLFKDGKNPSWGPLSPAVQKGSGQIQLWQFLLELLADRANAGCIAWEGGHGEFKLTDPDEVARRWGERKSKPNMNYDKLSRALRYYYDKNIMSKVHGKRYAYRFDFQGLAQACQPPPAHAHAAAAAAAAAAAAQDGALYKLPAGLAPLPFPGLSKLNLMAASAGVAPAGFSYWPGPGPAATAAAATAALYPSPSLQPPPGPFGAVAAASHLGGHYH
# In short: (§1)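 The binding signal reported is, for every hexamer, its read frequency for a factor over its read frequency for the tag-only sample. Reads came from pools of yeast-expressed, GST-fused human transcription factors on glutathione beads, barcoded with DNA and mixed with that sample, which were incubated with 200 nmole of a random double-stranded 16-mer DNA library in Tris/NaCl/DTT/glycerol buffer at room temperature for 30 min. After washing, the pools were crosslinked with 0.1% formaldehyde, proximity-ligated with BsaI/T4 ligase for 1 h at 37 °C, PCR-amplified and sequenced on an Illumina NextSeq500.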
# ETV5 = ETV5 (Homo sapiens, UniProt P41161 1-510); details: protein: recombinant; tags: N-terminal GST; dsDNA, one strand shown
# Sequence of ETV5 (P41161 whole entry): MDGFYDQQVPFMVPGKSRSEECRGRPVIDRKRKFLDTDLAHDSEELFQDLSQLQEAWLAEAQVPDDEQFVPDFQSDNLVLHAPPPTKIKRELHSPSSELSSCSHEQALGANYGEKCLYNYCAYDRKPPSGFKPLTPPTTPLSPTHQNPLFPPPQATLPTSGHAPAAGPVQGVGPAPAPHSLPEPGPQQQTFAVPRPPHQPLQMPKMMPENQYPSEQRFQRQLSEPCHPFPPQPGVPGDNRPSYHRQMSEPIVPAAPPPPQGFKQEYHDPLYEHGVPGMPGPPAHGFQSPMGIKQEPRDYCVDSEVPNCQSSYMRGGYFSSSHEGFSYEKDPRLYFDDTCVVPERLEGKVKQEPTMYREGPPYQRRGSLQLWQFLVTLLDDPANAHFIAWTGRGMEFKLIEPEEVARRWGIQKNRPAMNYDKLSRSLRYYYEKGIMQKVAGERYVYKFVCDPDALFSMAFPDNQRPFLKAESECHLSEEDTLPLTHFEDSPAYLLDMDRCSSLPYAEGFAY
# In short: as §1
# HSF1 = HSF1 (Homo sapiens, UniProt Q00613 1-529); details: protein: recombinant; tags: N-terminal GST; chain copies: 3; dsDNA, one strand shown
# Sequence of HSF1 (Q00613 whole entry): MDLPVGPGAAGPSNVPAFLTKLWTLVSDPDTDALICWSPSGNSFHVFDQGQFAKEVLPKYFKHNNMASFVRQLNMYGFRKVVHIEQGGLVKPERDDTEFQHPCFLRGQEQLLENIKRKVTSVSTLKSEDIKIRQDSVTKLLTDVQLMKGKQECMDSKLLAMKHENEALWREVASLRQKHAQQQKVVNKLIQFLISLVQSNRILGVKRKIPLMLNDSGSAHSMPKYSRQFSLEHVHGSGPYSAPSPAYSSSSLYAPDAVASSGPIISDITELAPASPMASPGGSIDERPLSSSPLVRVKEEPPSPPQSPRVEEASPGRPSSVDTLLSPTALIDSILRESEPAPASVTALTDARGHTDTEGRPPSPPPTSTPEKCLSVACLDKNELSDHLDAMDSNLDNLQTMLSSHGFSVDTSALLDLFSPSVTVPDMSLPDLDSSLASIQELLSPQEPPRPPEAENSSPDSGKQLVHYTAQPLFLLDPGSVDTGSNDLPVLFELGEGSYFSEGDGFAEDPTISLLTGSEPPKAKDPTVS
# In short: as §1
# SPIC = molecular target: T2, SPIC (Homo sapiens, UniProt Q8N5J4 1-248); details: protein: recombinant; tags: N-terminal GST; dsDNA, one strand shown
# T2 sequence: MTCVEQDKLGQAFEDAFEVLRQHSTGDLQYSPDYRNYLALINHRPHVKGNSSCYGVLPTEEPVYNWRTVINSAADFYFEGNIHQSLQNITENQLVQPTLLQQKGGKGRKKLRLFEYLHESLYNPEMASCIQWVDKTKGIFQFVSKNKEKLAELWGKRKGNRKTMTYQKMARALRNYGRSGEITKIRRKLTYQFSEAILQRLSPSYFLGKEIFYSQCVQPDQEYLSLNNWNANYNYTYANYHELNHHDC
# In short: as §1
# ELF4 = ELF4 (Homo sapiens, UniProt Q99607 1-663); details: protein: recombinant; tags: N-terminal GST; dsDNA, one strand shown
# Sequence of ELF4 (Q99607 whole entry): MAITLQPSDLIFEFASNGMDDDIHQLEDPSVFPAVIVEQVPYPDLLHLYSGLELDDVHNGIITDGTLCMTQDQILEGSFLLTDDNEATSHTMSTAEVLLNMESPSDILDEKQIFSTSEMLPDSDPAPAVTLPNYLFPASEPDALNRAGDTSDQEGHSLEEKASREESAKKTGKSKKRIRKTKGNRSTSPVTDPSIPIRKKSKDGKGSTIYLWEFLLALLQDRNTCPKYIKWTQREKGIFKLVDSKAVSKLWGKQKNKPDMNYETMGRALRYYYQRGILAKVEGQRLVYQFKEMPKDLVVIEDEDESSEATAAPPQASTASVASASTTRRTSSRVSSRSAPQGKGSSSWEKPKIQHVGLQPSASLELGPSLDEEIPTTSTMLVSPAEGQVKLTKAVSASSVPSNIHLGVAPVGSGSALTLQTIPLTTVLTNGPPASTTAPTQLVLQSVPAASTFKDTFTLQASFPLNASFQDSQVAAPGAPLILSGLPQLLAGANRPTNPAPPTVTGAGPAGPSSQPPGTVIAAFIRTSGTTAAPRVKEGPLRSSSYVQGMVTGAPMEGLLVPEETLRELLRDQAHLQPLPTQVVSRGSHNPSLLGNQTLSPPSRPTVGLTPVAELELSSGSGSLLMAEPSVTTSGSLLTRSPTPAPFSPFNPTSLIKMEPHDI
# In short: as §1
# ELK4 = molecular target: T3, ELK4 (Homo sapiens, UniProt P28324-2 1-405); details: protein: recombinant; tags: N-terminal GST; dsDNA, one strand shown
# T3 sequence: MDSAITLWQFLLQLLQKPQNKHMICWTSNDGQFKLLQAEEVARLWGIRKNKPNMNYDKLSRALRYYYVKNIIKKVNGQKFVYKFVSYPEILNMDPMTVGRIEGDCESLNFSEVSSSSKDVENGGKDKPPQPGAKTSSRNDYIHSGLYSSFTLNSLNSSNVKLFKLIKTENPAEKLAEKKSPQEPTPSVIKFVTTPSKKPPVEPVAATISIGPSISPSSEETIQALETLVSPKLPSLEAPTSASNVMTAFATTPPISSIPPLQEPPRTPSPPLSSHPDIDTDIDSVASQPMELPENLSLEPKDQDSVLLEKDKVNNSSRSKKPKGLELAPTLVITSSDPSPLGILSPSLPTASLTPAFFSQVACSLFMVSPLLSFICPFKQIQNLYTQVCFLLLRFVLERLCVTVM
# In short: as §1
# ETV2 = molecular target: T4, ETV2 (Homo sapiens, UniProt O00321 1-342); details: protein: recombinant; tags: N-terminal GST; dsDNA, one strand shown
# T4 sequence: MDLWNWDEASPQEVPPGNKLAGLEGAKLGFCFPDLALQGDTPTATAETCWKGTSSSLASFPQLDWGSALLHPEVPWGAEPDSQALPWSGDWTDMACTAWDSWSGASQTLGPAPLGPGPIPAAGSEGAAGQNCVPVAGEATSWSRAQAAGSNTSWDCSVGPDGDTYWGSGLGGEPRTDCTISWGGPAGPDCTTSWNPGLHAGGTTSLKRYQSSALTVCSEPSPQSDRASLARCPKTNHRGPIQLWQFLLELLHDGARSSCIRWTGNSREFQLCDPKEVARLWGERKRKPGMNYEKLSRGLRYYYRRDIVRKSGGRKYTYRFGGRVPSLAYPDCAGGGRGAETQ
# In short: as §1
# ELF3 = molecular target: T5, ELF3 (Homo sapiens, UniProt P78545 1-371); details: protein: recombinant; tags: N-terminal GST; dsDNA, one strand shown
# T5 sequence: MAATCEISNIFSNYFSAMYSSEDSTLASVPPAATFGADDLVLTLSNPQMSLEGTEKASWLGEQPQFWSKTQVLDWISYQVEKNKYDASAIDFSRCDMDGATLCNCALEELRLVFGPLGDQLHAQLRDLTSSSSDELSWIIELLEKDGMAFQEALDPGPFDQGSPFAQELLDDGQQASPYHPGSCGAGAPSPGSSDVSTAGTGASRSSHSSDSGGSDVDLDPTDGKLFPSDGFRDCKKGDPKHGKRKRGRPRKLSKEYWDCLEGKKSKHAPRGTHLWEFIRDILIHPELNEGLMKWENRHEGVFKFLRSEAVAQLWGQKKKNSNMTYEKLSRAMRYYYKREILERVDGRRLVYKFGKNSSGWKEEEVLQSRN
# In short: as §1
# CRX = CRX (Homo sapiens, UniProt O43186 1-299); details: protein: recombinant; tags: N-terminal GST; dsDNA, one strand shown
# Sequence of CRX (O43186 whole entry): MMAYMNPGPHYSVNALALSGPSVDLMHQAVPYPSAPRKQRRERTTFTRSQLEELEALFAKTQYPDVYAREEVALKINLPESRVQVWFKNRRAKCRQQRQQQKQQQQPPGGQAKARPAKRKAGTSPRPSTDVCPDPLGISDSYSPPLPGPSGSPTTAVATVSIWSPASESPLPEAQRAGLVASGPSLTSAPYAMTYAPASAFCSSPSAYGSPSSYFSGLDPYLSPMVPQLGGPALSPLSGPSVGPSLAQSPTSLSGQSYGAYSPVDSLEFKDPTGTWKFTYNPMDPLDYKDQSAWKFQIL
# In short: as §1
# ETV1 = ETV1 (Homo sapiens, UniProt P50549 1-477); details: protein: recombinant; tags: N-terminal GST; dsDNA, one strand shown
# Sequence of ETV1 (P50549 whole entry): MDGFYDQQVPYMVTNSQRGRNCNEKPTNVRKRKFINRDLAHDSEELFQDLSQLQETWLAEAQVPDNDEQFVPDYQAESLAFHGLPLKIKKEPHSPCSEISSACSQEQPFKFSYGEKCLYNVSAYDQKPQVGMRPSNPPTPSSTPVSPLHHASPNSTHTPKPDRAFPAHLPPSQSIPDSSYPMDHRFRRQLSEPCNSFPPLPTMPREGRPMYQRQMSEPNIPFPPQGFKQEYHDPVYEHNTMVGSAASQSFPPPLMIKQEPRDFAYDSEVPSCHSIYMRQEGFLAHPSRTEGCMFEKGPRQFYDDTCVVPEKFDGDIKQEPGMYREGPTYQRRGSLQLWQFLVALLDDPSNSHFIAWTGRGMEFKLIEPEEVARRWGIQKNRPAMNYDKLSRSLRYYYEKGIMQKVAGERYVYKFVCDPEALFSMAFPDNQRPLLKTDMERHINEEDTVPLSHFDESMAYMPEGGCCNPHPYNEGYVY
# In short: as §1
# ERF = molecular target: T6, ERF (Homo sapiens, UniProt P50548 1-548); details: protein: recombinant; tags: N-terminal GST; dsDNA, one strand shown
# T6 sequence: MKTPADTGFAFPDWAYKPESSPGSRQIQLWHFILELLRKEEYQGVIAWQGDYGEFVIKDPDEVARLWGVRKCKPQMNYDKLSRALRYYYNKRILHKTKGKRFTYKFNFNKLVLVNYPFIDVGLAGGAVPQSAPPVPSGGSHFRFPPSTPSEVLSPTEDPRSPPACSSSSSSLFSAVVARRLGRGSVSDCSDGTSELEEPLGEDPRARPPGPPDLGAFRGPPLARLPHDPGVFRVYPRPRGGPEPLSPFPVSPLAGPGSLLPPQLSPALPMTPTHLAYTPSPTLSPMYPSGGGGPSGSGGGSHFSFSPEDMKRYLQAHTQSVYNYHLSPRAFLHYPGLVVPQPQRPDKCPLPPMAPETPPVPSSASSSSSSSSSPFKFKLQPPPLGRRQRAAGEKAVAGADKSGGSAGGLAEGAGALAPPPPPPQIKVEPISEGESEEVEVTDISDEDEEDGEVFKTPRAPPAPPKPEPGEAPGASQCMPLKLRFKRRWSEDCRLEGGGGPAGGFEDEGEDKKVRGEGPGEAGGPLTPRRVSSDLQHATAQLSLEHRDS
# In short: as §1
# ETV3L = molecular target: T7, ETV3L (Homo sapiens, UniProt Q6ZN32 1-361); details: protein: recombinant; tags: N-terminal GST; dsDNA, one strand shown
# T7 sequence: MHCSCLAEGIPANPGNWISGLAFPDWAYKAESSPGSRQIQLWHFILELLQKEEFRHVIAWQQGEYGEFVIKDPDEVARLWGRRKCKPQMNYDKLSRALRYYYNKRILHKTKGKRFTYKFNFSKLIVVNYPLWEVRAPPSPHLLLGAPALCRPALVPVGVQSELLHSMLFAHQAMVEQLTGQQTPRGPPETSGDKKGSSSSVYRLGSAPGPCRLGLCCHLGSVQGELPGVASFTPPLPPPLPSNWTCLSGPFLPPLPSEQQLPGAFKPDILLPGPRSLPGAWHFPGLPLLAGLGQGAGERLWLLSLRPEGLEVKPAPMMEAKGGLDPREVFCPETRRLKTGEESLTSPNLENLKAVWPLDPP
# In short: as §1
# ETS2 = molecular target: T8, ETS2 (Homo sapiens, UniProt P15036 1-469); details: protein: recombinant; tags: N-terminal GST; dsDNA, one strand shown
# T8 sequence: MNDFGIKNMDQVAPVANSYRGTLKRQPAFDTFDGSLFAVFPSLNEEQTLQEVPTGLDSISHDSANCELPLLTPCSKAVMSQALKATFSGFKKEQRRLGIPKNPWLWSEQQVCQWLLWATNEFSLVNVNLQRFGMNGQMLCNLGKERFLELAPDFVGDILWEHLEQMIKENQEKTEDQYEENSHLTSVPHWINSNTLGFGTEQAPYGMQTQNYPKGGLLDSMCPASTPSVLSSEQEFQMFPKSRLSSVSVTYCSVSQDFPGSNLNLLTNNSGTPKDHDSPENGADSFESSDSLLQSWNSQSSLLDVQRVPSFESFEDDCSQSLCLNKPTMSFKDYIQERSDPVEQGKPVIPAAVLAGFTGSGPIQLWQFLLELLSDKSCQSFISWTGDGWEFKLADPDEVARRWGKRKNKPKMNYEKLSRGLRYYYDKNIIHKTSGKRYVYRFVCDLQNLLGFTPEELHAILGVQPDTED
# In short: as §1
# SPDEF = molecular target: T9, SPDEF (Homo sapiens, UniProt O95238 1-335); details: protein: recombinant; tags: N-terminal GST; dsDNA, one strand shown
# T9 sequence: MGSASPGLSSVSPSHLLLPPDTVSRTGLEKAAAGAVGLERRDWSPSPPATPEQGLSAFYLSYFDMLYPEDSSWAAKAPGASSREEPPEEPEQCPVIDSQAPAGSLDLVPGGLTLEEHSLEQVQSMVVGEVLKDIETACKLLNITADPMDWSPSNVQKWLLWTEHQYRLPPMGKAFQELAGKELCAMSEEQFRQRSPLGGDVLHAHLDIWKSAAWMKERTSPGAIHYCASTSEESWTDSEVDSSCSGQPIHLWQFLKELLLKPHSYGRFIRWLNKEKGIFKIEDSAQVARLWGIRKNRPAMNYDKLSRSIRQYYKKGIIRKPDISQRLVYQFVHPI
# In short: as §1
# ETV7 = molecular target: T10, ETV7 (Homo sapiens, UniProt Q9Y603 1-341); details: protein: recombinant; tags: N-terminal GST; dsDNA, one strand shown
# T10 sequence: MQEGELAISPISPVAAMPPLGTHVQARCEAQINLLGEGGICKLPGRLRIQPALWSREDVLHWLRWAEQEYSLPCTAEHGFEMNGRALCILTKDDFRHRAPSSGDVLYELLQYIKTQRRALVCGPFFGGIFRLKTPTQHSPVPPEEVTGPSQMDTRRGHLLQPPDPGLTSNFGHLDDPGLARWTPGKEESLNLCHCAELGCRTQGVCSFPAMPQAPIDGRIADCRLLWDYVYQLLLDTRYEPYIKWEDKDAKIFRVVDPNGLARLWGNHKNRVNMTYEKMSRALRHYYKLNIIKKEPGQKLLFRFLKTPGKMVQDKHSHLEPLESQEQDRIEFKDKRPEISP
# In short: as §1
# ELF5 = molecular target: T11, ELF5 (Homo sapiens, UniProt Q9UKW6-2 1-255); details: protein: recombinant; tags: N-terminal GST; dsDNA, one strand shown
# T11 sequence: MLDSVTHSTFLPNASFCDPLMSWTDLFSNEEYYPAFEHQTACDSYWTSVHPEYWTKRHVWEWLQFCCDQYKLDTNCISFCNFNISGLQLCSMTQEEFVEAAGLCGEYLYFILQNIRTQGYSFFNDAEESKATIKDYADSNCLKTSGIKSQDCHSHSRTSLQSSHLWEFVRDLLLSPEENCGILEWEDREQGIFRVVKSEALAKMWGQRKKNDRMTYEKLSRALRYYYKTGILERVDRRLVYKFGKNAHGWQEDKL
# In short: as §1
# ETV3 = molecular target: T12, ETV3 (Homo sapiens, UniProt P41162-2 1-143); details: protein: recombinant; tags: N-terminal GST; dsDNA, one strand shown
# T12 sequence: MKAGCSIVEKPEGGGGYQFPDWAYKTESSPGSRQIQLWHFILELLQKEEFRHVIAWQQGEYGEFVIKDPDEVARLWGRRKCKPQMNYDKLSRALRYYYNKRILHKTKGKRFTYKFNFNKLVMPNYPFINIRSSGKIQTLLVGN
# In short: as §1
# ETV6 = ETV6 (Homo sapiens, UniProt P41212 1-452); details: protein: recombinant; tags: N-terminal GST; dsDNA, one strand shown
# Sequence of ETV6 (P41212 whole entry): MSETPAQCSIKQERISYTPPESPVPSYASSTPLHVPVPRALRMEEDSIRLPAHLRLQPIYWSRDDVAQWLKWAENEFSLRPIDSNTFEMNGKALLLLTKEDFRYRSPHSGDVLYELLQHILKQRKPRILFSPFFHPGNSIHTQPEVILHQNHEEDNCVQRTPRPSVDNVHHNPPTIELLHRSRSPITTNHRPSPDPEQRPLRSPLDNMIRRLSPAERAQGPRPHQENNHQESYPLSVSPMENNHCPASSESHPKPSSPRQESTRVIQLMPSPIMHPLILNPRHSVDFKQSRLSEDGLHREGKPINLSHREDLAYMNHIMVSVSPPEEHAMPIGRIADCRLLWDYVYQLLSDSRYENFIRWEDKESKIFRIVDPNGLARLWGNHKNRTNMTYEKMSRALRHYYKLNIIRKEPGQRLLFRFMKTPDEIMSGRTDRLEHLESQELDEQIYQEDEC
# In short: as §1
sequence,measurement,setting,value
AAAACC,binding signal,FEV,"1.24 fold enrichment (6-mer frequency, TF over GST control)"
same,binding signal,ETV5,"1.18 fold enrichment (6-mer frequency, TF over GST control)"
same,binding signal,HSF1,"1.09 fold enrichment (6-mer frequency, TF over GST control)"
same,binding signal,SPIC,"1.15 fold enrichment (6-mer frequency, TF over GST control)"
same,binding signal,ELF4,"1.19 fold enrichment (6-mer frequency, TF over GST control)"
same,binding signal,ELK4,"1.22 fold enrichment (6-mer frequency, TF over GST control)"
same,binding signal,ETV2,"1.15 fold enrichment (6-mer frequency, TF over GST control)"
same,binding signal,ELF3,"1.17 fold enrichment (6-mer frequency, TF over GST control)"
same,binding signal,CRX,"1.19 fold enrichment (6-mer frequency, TF over GST control)"
same,binding signal,ETV1,"1.19 fold enrichment (6-mer frequency, TF over GST control)"
same,binding signal,ERF,"1.22 fold enrichment (6-mer frequency, TF over GST control)"
same,binding signal,ETV3L,"1.18 fold enrichment (6-mer frequency, TF over GST control)"
same,binding signal,ETS2,"1.11 fold enrichment (6-mer frequency, TF over GST control)"
same,binding signal,SPDEF,"1.18 fold enrichment (6-mer frequency, TF over GST control)"
same,binding signal,ETV7,"1.25 fold enrichment (6-mer frequency, TF over GST control)"
same,binding signal,ELF5,"1.19 fold enrichment (6-mer frequency, TF over GST control)"
same,binding signal,ETV3,"1.08 fold enrichment (6-mer frequency, TF over GST control)"
same,binding signal,ETV6,"1.19 fold enrichment (6-mer frequency, TF over GST control)"
